Source: PubChem BioAssay
Activity calls are given as the source filed them. Unless noted, how the calls were made is not given here.

How the values were obtained:
[1] = resazurin metabolic signal in HepG2 cells – cell-based, resazurin fluorescence, 24 h, PK04 Diversity Set, profiling panel (AID 1172); conditions: HepG2 viability, higher = more signal
[2] = budding yeast growth changes without added modifier – OD600, strain BY4716, 24 h, basal condition, primary screen (AID 1173); conditions: S. cerevisiae BY4716 growth, OD600, 24 h; higher = more signal, called active from +8 up or from −8 down
[3] = viability profiling in MM1S myeloma cells – cell-based, resazurin fluorescence, basal, 24 h, PK04 Diversity Set, profiling panel (AID 1174); conditions: higher = more signal, called active from +8 up or from −8 down;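 further: MM1S multiple myeloma cell line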
[4] = target: Dihydroorotate dehydrogenase (quinone), mitochondrial (Plasmodium falciparum (isolate 3D7)) (UniProt Q08210); assay: inhibition of P. falciparum DHODH – biochemical, C-terminal His tag, absorbance 600 nm, primary screen (AID 1175); conditions: PfDHODH enzyme, DCIP absorbance 600 nm; higher = more signal, called active from +8 up or from −8 down;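 further: recombinant parasite enzyme with a five histidine tag at its C terminus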
Sequence of Dihydroorotate dehydrogenase (quinone), mitochondrial (Plasmodium falciparum (isolate 3D7)) (Q08210 whole entry, looked up): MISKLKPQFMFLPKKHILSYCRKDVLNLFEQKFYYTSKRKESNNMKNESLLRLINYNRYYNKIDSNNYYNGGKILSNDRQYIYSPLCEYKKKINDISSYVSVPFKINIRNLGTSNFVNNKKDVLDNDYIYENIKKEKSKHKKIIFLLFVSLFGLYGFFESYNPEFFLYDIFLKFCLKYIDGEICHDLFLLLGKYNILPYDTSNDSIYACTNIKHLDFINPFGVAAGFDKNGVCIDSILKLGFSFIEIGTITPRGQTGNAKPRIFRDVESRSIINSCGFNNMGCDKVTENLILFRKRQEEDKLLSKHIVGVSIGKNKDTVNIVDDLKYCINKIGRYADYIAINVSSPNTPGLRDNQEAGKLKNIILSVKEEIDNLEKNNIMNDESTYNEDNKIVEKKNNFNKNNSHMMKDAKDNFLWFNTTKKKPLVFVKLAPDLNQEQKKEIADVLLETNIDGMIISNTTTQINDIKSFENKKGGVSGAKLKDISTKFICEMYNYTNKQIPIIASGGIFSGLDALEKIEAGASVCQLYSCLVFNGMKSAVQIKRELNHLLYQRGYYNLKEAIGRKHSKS

[5] = inhibition of PAO1 biofilm formation – strain PAO1, LB-PBS medium, absorbance 600 nm, primary screen (AID 1176); conditions: P. aeruginosa PAO1 growth/biofilm, A600, 12 h; higher = more signal
[6] = growth modulation of vineyard yeast isolate – strain RM11-1a, OD600, basal, 24 h, primary screen (AID 1177);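 further: cultures grown under basal conditions with no added stressor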; conditions: S. cerevisiae RM11-1a growth, OD600, 24 h; higher = more signal, called active from +8 up or from −8 down
[7] = growth of efflux-deficient E. coli DRC39 – strain DRC39, OD650, 24 h, E. coli filamentation inducers, primary screen (AID 1178);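 further: growth measured as culture turbidity by optical density at 650 nm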; conditions: E. coli DRC39 acrAB, higher = more signal, called active from +8 up or from −8 down
[8] = growth of efflux-deficient E. coli DRC39 – strain DRC39, OD650, 48 h, E. coli filamentation inducers, primary screen (AID 1179);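 further: screen aims at cell division blockers that make cells filament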; conditions: E. coli DRC39 delta-acrAB growth, higher = more signal, called active from +8 up or from −8 down
[9] = viability profiling in RPMI8226 myeloma cells – cell-based, resazurin fluorescence, basal, 24 h, PK04 Diversity Set, profiling panel (AID 1180); conditions: higher = more signal;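 further: RPMI8826 multiple myeloma cell line at 5000 cells per well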
[10] = target: E3 ubiquitin-protein ligase XIAP (Homo sapiens) (UniProt P98170); assay: small molecules binding XIAP protein – biophysical, small-molecule microarray, fluorescence 635 nm, primary screen (AID 1181); conditions: higher = more signal;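 further: score merges 667 nm emission and signal to noise over triplicate slides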
Sequence of E3 ubiquitin-protein ligase XIAP (Homo sapiens) (P98170 whole entry, looked up, the tested form may be a part): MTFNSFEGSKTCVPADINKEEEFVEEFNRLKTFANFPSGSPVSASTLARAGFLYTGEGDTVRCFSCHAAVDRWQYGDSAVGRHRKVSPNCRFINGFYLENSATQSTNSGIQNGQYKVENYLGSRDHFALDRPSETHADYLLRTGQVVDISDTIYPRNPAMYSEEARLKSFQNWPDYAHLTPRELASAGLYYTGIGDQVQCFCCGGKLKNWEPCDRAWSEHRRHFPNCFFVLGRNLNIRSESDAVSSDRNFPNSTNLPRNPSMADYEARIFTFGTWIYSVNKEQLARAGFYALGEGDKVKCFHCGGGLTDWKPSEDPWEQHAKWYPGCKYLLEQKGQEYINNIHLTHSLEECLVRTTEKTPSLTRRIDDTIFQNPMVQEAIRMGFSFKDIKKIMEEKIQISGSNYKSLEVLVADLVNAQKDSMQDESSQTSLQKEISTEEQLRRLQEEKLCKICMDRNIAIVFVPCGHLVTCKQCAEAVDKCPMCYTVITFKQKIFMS

[11] = system: XIP peptide (Xip251-270) binding; assay: XIP fragment 251-270 binding compounds – biochemical, small-molecule microarray, fluorescence 635/667 nm, 0.1 µg/mL protein, primary screen (AID 1182); conditions: fluorescent protein binding, 635 nm, higher = more signal, called active from +8 up or from −8 down
XIP peptide (Xip251-270) = assay: compounds binding XIP fragment 251-270 – biochemical, small-molecule microarray, fluorescence 635/667 nm, 0.5 µg/mL protein, primary screen (AID 1183); conditions: fluorescence 635 nm, higher = more signal
[12] = blood-stage malaria parasite viability loss – strain 3D7, DAPI fluorescence, 100 nL, primary screen (AID 1184);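 further: parasites grown inside human red blood cells in medium with human serum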; conditions: P. falciparum 3D7 growth, 3 d, higher = more signal
[13] = target: Homeobox protein Hox-A13 (Mus musculus) (UniProt Q62424); assay: disruptors of Hoxa13 oligonucleotide interaction – biochemical, fluorescence polarization, labeled oligonucleotide, primary screen (AID 1185); conditions: Hoxa13:DNA binding, 15 min, higher = more signal, called active from +8 up or from −8 down
Sequence of Homeobox protein Hox-A13 (Mus musculus) (Q62424 whole entry, looked up): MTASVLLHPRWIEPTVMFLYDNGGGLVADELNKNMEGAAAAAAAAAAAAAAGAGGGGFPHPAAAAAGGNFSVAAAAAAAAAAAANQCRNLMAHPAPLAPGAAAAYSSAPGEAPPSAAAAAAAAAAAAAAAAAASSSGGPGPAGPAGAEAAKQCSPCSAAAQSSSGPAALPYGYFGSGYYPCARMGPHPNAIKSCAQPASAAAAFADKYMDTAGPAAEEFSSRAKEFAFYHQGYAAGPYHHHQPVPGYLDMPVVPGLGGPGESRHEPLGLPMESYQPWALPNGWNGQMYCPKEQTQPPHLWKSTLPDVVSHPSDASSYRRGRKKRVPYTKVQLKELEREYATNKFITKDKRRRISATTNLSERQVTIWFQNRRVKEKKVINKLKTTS

[14] = blockers of DNA damage checkpoint Chk1 activation – imaging, HeLa, hydroxyurea, phospho-Chk1 antibody, percent positive cells, primary screen (AID 1186); conditions: hydroxyurea-induced phospho-Chk1 immunofluorescence imaging, higher = more signal
[15] = blockers of DNA damage checkpoint Chk1 activation – imaging, HeLa, hydroxyurea, phospho-Chk1 nuclear intensity, primary screen (AID 1187); conditions: hydroxyurea-induced phospho-Chk1 immunofluorescence imaging, higher = more signal

Row | Structure (SMILES) | z-score [1] | z-score [2] | z-score [3] | composite z-score [4] | z-score [5] | z-score [6] | z-score [7] | z-score [8] | z-score [9] | composite z-score [10] | composite z-score [11] | composite z-score (XIP peptide (Xip251-270)) | z-score [12] | z-score [13] | z-score [14] | z-score [15]
1 | COC(=O)c1c2oc(c1C(=O)OC)C(=O)N[C@@H](C(C)C)Cn1cc(nn1)C1(CCCCC1)NC(=O)N[C@H](CO)CC2 | 1.61 | -1.04 (inactive) | 1.31 (inactive) | 0.0825 (inactive) | 0.985 (inactive) | -0.719 (inactive) | 0.925 (inactive) | 1.11 (inactive) | 1.07 | 0.098 | 0.0023 (inactive) | 0.0911 | 0.0538 | -0.587 (inactive) | 0.193 (inactive) | 0.284 (inactive)
2 | CC(C)CNC(=O)[C@@]1(Cc2ccccc2I)c2ccccc2C(=O)N(Cc2ccccc2C(F)(F)F)[C@H]1c1ccc(CO)cc1 | -0.165 | 0.428 (inactive) | -0.0663 (inactive) | 0.366 (inactive) | -0.0528 (inactive) | 0.0567 (inactive) | -0.188 (inactive) | 0.588 (inactive) | -0.0359 | -0.271 | 1.43 (inactive) | 0.875 | -0.538 | -1.78 (inactive) | 0.172 (inactive) | 0.345 (inactive)
3 | CCOC(=O)C[C@H]1[C@H](OC(=O)c2cc3ccccc3oc2=O)[C@@H](NC(=O)CC(C)C)c2cc(OCCCO)ccc2N1C(=O)c1ccccc1 | -0.683 | -1.9 (inactive) | 0.338 (inactive) | -2.94 (inactive) | -1.39 (inactive) | -0.544 (inactive) | 1.94 (inactive) | 1.08 (inactive) | -0.0988 | -0.117 | -0.131 (inactive) | 0.495 | -1.89 | -1.53 (inactive) | -0.315 (inactive) | 0.0139 (inactive)
4 | CCCCN1CC=CC23O[C@@H]4C=CCOC(=O)[C@@H]4[C@H]2C(=O)N(CCCCCCO)[C@@H]3C1=O (stereo partly drawn) | -0.556 | 0.0518 (inactive) | 0.0626 (inactive) | -0.838 (inactive) | -0.112 (inactive) | -0.55 (inactive) | 0.272 (inactive) | 0.25 (inactive) | -0.386 | 0.245 | 1.31 (inactive) | -1.46 | -0.198 | -4.53 (inactive) | -0.0344 (inactive) | -0.364 (inactive)
5 | COc1ccc([Si](C)(C)[C@@H]2[C@@H](CCn3cc(CCO)nn3)O[C@]3(C(=O)N(Cc4cccc(N5C(=O)c6cccc7cccc5c67)c4)c4ccccc43)[C@H]2C)cc1 | -3.66 | 0.348 (inactive) | -6.83 (inactive) | 0.0598 (inactive) | -0.459 (inactive) | 1.69 (inactive) | -0.162 (inactive) | -0.831 (inactive) | -6.09 | -0.0999 | 1.49 (inactive) | 0.589 | -2.81 | -2.66 (inactive) | -0.953 (inactive) | -0.813 (inactive)
6 | COC(=O)[C@@]1(CCC(=O)OC(C)(C)C)N=C(c2ccc(OCCCO)cc2)O[C@H]1c1ccccc1 | -0.291 | -0.814 (inactive) | -1.34 (inactive) | 1.27 (inactive) | 0.618 (inactive) | 1.47 (inactive) | -3.29 (inactive) | -0.735 (inactive) | -0.808 | -0.0095 | 0.485 (inactive) | 0.732 | -2.43 | -4.58 (inactive) | -0.17 (inactive) | 0.284 (inactive)
7 | COCC(=C=CC[C@H](O)c1ccccc1OCCO)CCO | -0.504 | -0.547 (inactive) | -0.251 (inactive) | -0.799 (inactive) | 0.26 (inactive) | 0.338 (inactive) | -0.135 (inactive) | -0.113 (inactive) | -0.672 | -0.252 | 2.87 (inactive) | -0.501 | -0.549 | -2.98 (inactive) | 0.387 (inactive) | -0.186 (inactive)
8 | CC(C)[Si](C#CCCCC#N)(O[C@H](c1ccccc1)c1cn(Cc2cccc(Cl)c2)nn1)C(C)C | 0.36 | -0.718 (inactive) | 0.109 (inactive) | 0.369 (inactive) | 1.25 (inactive) | -0.358 (inactive) | -0.0251 (inactive) | -0.203 (inactive) | -0.701 | 0.149 | -0.186 (inactive) | 0.605 | -1.06 | -0.527 (inactive) | -0.628 (inactive) | -0.968 (inactive)
9 | COC(=O)[C@@]1(Cc2ccccc2)[C@H]2c3cc(C(=O)N(C)C)n(Cc4ccc(OC)c(OC)c4)c3C[C@H]2CN1C(=O)c1ccccc1 | -0.872 | 0.721 (inactive) | -0.799 (inactive) | -0.831 (inactive) | 0.302 (inactive) | 0.358 (inactive) | -0.874 (inactive) | -0.695 (inactive) | -2.19 | -0.289 | 0.713 (inactive) | 0.664 | -1.44 | -4.39 (inactive) | 0.639 (inactive) | 0.614 (inactive)
10 | COc1cc2c(cc1OC)CN(C(=O)[C@H]1[C@@H]3C(=O)O[C@@H](c4ccccc4)[C@@H](c4ccccc4)N3[C@@H](c3ccccc3OCCO)[C@]13C(=O)Nc1ccc(C#CCCO)cc13)CC2 | 0.51 | 1.69 (inactive) | -0.442 (inactive) | 0.749 (inactive) | 1.54 (inactive) | 3.11 (inactive) | -0.456 (inactive) | -0.542 (inactive) | -0.0397 | -0.152 | 0.138 (inactive) | 0.438 | -2.16 | 1.23 (inactive) | 0.211 (inactive) | 0.0914 (inactive)
11 | O=C(CS)NCCCCCNC(=O)[C@@H]1C[C@@H]2C(=O)NCC(=O)N2[C@@H]1c1cccc(OCCO)c1 | -0.28 | -1.01 (inactive) | 0.648 (inactive) | -0.61 (inactive) | 0.752 (inactive) | -2.63 (inactive) | 1.95 (inactive) | 2.01 (inactive) | 0.847 | -0.103 | 1.96 (inactive) | 0.343 | 0.082 | -3.25 (inactive) | -0.128 (inactive) | 0.361 (inactive)
12 | CCCNC(=O)[C@@H]1c2ccccc2C(=O)N(Cc2ccccc2OC)[C@H]1c1ccc(CO)cc1 | -0.314 | -0.42 (inactive) | -1.32 (inactive) | -0.486 (inactive) | -0.0933 (inactive) | 0.262 (inactive) | 0.324 (inactive) | 0.285 (inactive) | -0.694 | -0.113 | 0.273 (inactive) | 0.85 | -1.54 | -3.2 (inactive) | -0.175 (inactive) | -0.0848 (inactive)
13 | COc1ccc(CCNC(=O)[C@@]2(c3ccc([N+](=O)[O-])cc3)CC(=O)N(CC34CC5CC(CC(C5)C3)C4)[C@@H]2c2ccc(CO)cc2I)cc1 | -1.49 | 0.0097 (inactive) | -1.81 (inactive) | 0.387 (inactive) | 1.8 (inactive) | 0.437 (inactive) | 0.0777 (inactive) | 0.223 (inactive) | -1.79 | -0.195 | 0.417 (inactive) | 0.723 | -1.46 | -0.814 (inactive) | -0.155 (inactive) | 0.022 (inactive)
14 | CCCC=C(CCC)[C@@H](NS(=O)(=O)c1ccc(Cl)cc1)c1ccc(C(=O)OC)cc1 | 1.16 | 0.295 (inactive) | 0.349 (inactive) | -0.336 (inactive) | -0.719 (inactive) | -0.907 (inactive) | 0.198 (inactive) | -1.16 (inactive) | 0.0665 | -0.122 | -0.126 (inactive) | 0.536 | 0.198 | -1.43 (inactive) | 0.47 (inactive) | 0.175 (inactive)
15 | CO[C@H]1O[C@H](CO)[C@@H](OC(=O)Nc2ccccc2-c2ccccc2)[C@H](OC(=O)Nc2ccccc2-c2ccccc2)[C@@H]1OC(=O)Nc1ccccc1-c1ccccc1 | -0.141 | -0.652 (inactive) | -0.146 (inactive) | 0.288 (inactive) | 1.31 (inactive) | 2.59 (inactive) | 0.454 (inactive) | 0.434 (inactive) | 0.203 | -0.0233 | 0.979 (inactive) | 0.801 | -2.51 | -1.13 (inactive) | -0.0022 (inactive) | 0.119 (inactive)
16 | O=C1NC(=O)C2C1C=CC(C(O)C=Cc1ccc([N+](=O)[O-])cc1)N2Nc1ccc(Cl)cc1Cl (stereo not drawn) | -1.22 | -6.66 (inactive) | -1.19 (inactive) | 0.139 (inactive) | 0.807 (inactive) | 0.379 (inactive) | 0.178 (inactive) | -1.04 (inactive) | -0.615 | -0.197 | 2.22 (inactive) | 0.692 | -0.143 | -5.55 (inactive) | 0.104 (inactive) | -0.171 (inactive)
17 | O=C1O[C@H](c2ccccc2)[C@H](c2ccccc2)N2[C@H]1[C@@H](C(=O)N1CCN(c3ncccn3)CC1)[C@]1(C(=O)Nc3ccc(C#CC4=CCCCC4)cc31)[C@H]2c1ccccc1OCCO | -0.476 | 1.4 (inactive) | -1.49 (inactive) | -0.0965 (inactive) | 1.78 (inactive) | 1.29 (inactive) | -0.873 (inactive) | -1.05 (inactive) | -1.77 | 0.0547 | 0.263 (inactive) | 0.938 | -2.09 | 1.87 (inactive) | 0.28 (inactive) | 0.188 (inactive)
18 | CCCCN1CC=CC23O[C@@H]4/C=C\CCCOC(=O)C4[C@H]2C(=O)N(CCCO)[C@@H]3C1=O (stereo partly drawn) | 0.426 | 0.129 (inactive) | 0.31 (inactive) | 0.119 (inactive) | 0.55 (inactive) | -1.39 (inactive) | -0.0564 (inactive) | -0.314 (inactive) | 0.309 | -0.31 | 1.48 (inactive) | 0.737 | 0.651 | -5.29 (inactive) | 0.267 (inactive) | 0.576 (inactive)
